# Compound activity (PubChem)
# Mcl-1 Bim block: inhibitors of Bim peptide binding to Mcl-1, primary screen, biochemical, bead-based flow cytometry, multiplex; Induced myeloid leukemia cell differentiation protein Mcl-1 (Homo sapiens), Q07820; Bim peptide-Mcl-1 binding; inhibition, % at 10 µM; 0.1% of 190,000 active; in the data active = inhibition above about 40%;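 note: 0% = no compound tracer wells and 100% = peptide blocker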
# Target sequence (Q07820 whole entry, looked up): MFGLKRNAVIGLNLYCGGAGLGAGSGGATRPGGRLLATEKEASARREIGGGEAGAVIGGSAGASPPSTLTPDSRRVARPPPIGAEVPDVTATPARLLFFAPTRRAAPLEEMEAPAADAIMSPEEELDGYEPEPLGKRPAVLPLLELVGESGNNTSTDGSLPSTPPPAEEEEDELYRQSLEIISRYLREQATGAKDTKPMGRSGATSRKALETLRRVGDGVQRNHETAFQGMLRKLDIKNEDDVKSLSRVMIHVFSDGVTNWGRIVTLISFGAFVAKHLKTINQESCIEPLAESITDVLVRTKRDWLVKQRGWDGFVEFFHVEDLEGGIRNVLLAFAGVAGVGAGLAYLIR
# Mcl1 Bid PPI: Mcl-1/Bid binding inhibitors, primary screen, biochemical, TR-FRET, 1536-well | Induced myeloid leukemia cell differentiation protein Mcl-1 (Homo sapiens), Q07820 | 0.97% of 220,000 active | inhibition, % at 21.7 µM | TR-FRET Mcl-1/Bid-Dy647 peptide binding;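 active = compounds that cut the binding signal by more than half at the single screening dose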;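 note: His-tagged Mcl-1 with europium anti-His antibody binding Bid BH3 peptide; 0% = Mcl-1 plus peptide wells and 100% = peptide-only wells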
# 14-3-3 Bad inh: inhibitors of 14-3-3 zeta/Bad binding, primary screen, biochemical, TR-FRET, bovine 14-3-3 zeta | 0.71% of 220,000 active | inhibition, % at 21.7 µM | 14-3-3 protein zeta/delta (Bos taurus), P63103 | TR-FRET 14-3-3zeta/Dy647-pBad peptide displacement, 1 h;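 active = inhibition above about 70%, limit read from the data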;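 note: 0% = full 14-3-3 plus peptide FRET controls and 100% = background without 14-3-3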
# Mcl1 Noxa PPI: Mcl-1/Noxa binding inhibitors, primary screen, biochemical, TR-FRET, 1536-well | TR-FRET Mcl-1/Noxa peptide binding, 2 h | inhibition, % at 21.7 µM | Induced myeloid leukemia cell differentiation protein Mcl-1 (Homo sapiens), Q07820 | 1.5% of 220,000 active | AID 1022, 2008;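 active = compounds that cut the protein-peptide binding signal by more than 50% relative to plate controls in a single-dose test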;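 note: His-tagged Mcl-1 with rhodamine Noxa BH3 peptide and terbium anti-His antibody; 0% = Mcl-1 plus Noxa peptide wells and 100% = peptide-only wells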
# MCL1 BIM primary: inhibitors of MCL1 binding to BIM-BH3, primary screen, biochemical, fluorescence polarization; GST-MCL1 / FITC-Bim-BH3 fluorescence polarization; inhibition, % at 10.9 µM; 0.68% of 320,000 active;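 active = inhibition above the mean inhibition of all tested compounds plus 3 SD, set per campaign, cut at about 40% in these data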;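 note: 0% = DMSO wells and 100% = unlabeled Bim-BH3 peptide control; higher means more loss of mP so more displacement of Bim peptide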
# eIF4E 4G PPI: eIF4E–eIF4G protein interaction inhibitors, primary screen, biochemical, uHTS, TR-FRET, eIF4GI fragment. 0.37% of 220,000 active. TR-FRET eIF4E-eIF4GI(517-606) binding, 2 h. inhibition, % at 21.7 µM. Eukaryotic translation initiation factor 4E (Mus musculus) + Eukaryotic translation …. AID 782, 2007;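 active = inhibition above about 30%, limit read from the data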;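 note: 0% = full FRET control wells and 100% = background wells lacking eIF4GI fragment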
# Bcl-xL conf: Bcl-xL inhibitors blocking Bim BH3 binding, confirmation, counter-screen for MCL1 inhibitor project, biochemical, fluorescence polarization; shares compounds with MCL1 BIM primary; GST-Bcl-xL / FITC-Bim BH3 peptide FP binding; inhibition, % at 10.9 µM; 54% of 1,700 active; AID 2166, 2009;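 active = inhibition above a cutoff equal to the mean inhibition of all tested compounds plus 3 SD, cut at about 30% in these data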;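 note: 0% = DMSO wells and 100% = unlabeled Bim BH3 control peptide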
# Target sequence (Q07817 whole entry, looked up): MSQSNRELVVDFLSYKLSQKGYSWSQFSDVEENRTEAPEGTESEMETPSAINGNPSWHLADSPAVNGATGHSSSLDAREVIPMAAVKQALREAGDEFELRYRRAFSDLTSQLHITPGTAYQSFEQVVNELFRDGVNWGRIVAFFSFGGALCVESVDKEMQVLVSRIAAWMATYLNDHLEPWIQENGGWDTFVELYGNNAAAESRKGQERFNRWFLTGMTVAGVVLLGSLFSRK
# MCL1 inh confirm: inhibitors of MCL1 binding to BIM-BH3, confirmation, biochemical, fluorescence polarization, triplicate | 61% of 1,700 active | shares compounds with MCL1 BIM primary | inhibition, % at 10.9 µM | GST-MCL1 / FITC-Bim-BH3 fluorescence polarization;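 active = inhibition above the average of all tested compounds plus 3 SD, cut at about 40% in these data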;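 note: 0% = DMSO wells and 100% = unlabeled Bim-BH3 control peptide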
# * = called active by the depositor; i = inactive; · = no result given; + = active, no number. In the library only some 2.6% were active in any assay of this set; here they are far more common.
SMILES,Mcl-1 Bim block,Mcl1 Bid PPI,14-3-3 Bad inh,Mcl1 Noxa PPI,MCL1 BIM primary,eIF4E 4G PPI,Bcl-xL conf,MCL1 inh confirm
COc1ccc2nc(-c3ccco3)c(-c3ccco3)nc2c1,3,26,29,101*,88*,27,76*,126*
Cc1ccc(Nc2c([N+](=O)[O-])c(=O)oc3ccccc23)cc1,-1,3,-4,12,-2,1,·,·
CCc1nnc(NC(=O)c2ccc(COc3ccccc3Cl)o2)s1,·,·,·,·,5,·,·,·
O=C(O)/C=C/C(=O)NCc1ccccn1,-2,-18,-11,-2,50*,2,48*,52*
CN1CC=C2C(C#N)=C(N)C(C#N)(C#N)[C@H](c3cccs3)[C@H]2C1,·,-14,3,11,118*,0,63*,71*
CCc1ccc(S(=O)(=O)Nc2ccc(O)c3c(=O)cc(-c4ccccc4Cl)oc23)cc1,·,-15,-4,1,0,-4,·,·
Cc1ccc(C(=O)O)cc1-c1ccc(/C=C2\SC(=O)N(CC(=O)Nc3ccccc3)C2=O)o1,4,-56,34,47,18,6,·,·
Nc1nonc1-n1nnc(C(=O)N/N=C/c2ccccn2)c1CNc1ccccc1,·,·,·,·,7,·,·,·
CC(C)c1ccc(CN2CCC(Oc3ccc(C(=O)N4CCCC4)cc3)CC2)cc1,·,·,·,·,3,·,·,·
CCCCN(CCO)c1ncnc2sc(-c3ccccc3)cc12,·,·,·,·,6,·,·,·
COc1cccc(C(=O)Nc2ccncc2)c1,-1,-20,-14,4,45*,2,-1,3
Cc1cc(C)c2c(=O)n(CC(=O)NC3CCCC3)sc2n1,·,-145,-2,21,9,6,·,·
Cc1ccc(C(=O)O)cc1-c1ccc(/C=C2/NC(=O)N(c3ccccc3)C2=O)o1,3,27,-11,70*,52*,10,36*,63*
CCOC(=O)c1c(S(=O)(=O)NCC(=O)Nc2cccc(C)c2)c(C)n(C)c1C,·,·,·,·,1,·,·,·
CCN(CC)CCCNC(=O)c1ccc(S(=O)(=O)Nc2ccc(C)c(C)c2)cc1,·,·,·,·,13,·,·,·
Cc1c2ccccc2nc2c(F)c(N(C)C)c(F)c(F)c12,-2,-36,-4,-50,122*,2,120*,134*
O=[N+]([O-])c1ccc(/C=C/C2=NN(c3ccccc3)C(c3ccco3)C2)cc1 (configuration not stated),·,-13,5,4,67*,5,93*,109*
CC(=O)N=C1SC2CS(=O)(=O)CC2N1c1ccc(-c2nc3ccc(C)cc3s2)cc1 (configuration not stated),-1,-50,66,-51,-102,0,·,·
O=[N+]([O-])c1ccc(Cl)c2c1C1C=CCC1C(c1ccccn1)N2 (configuration not stated),2,-49,-11,-3,36,8,·,·
CC(=O)C[C@H]1c2ccccc2S(=O)(=O)N1c1ccccc1,·,·,·,·,3,·,·,·
CCn1c(SCC(=O)NC2CCCC2)nnc1-c1cccnc1,·,·,·,·,8,·,·,·
COCCCn1c(SCC(=O)N2CCOCC2)nc2cc(Cl)ccc2c1=O,·,·,·,·,6,·,·,·
COc1ccc(NC(=O)CN(C)C(=O)c2cc3c(s2)CCC3)cc1,·,·,·,·,74*,·,-1,71*
Cc1cc(=O)n2nc(N3CCCC(C(=O)NCCCN4CC(C)CC(C)C4)C3)sc2n1 (configuration not stated),·,·,·,·,1,·,·,·
Cc1nc(COC(=O)c2ccc(CO)cc2)cs1,-2,-24,5,4,5,3,·,·
SMILES,Mcl-1 Bim block,Mcl1 Bid PPI,14-3-3 Bad inh,Mcl1 Noxa PPI,MCL1 BIM primary,eIF4E 4G PPI,Bcl-xL conf,MCL1 inh confirm
CN1CC=C2C(C#N)=C(N)C(C#N)(C#N)C(CCc3ccccc3)C2C1 (configuration not stated),0,-42,-12,1,82*,-1,43*,65*
COc1ccc2oc(C(=O)OC(C)C(=O)NCc3ccccc3)c(C)c2c1 (configuration not stated),·,·,·,·,44*,·,6,2
Clc1ccc(C2Nc3cccc4cccc(c34)N2)cc1,·,·,·,·,67*,·,17,17
Cc1ccc(/C=C2/NC(=O)N(Cc3ccccc3)C2=O)o1,2,-27,8,45,49*,12,-48,-83
Cc1ccc(C)n1-c1sc2c(c1C(=O)O)CCCC2,-3,-56,-10,37,70*,10,17,49*
CS(=O)(=O)Nc1nc2n(n1)C(c1ccccc1)C=C(c1ccc(Br)cc1)N2 (configuration not stated),0,26,8,18,181*,-1,134*,164*
N#C/C(=C\c1ccc(O)c(O)c1)C(=O)Nc1cccc2ncccc12,·,·,·,·,71*,·,33*,69*
O=C1NC(=S)S/C1=C/c1ccc(N2CCOCC2)o1,12,-54,-22,i,65*,-2,39*,32
O=C(NNC(=O)c1ccccc1OCc1ccccc1Cl)c1csc(N2CCOCC2)n1,·,·,·,·,4,·,·,·
Cc1ccccc1-c1nc(Cc2ccccc2)no1,4,-11,-5,5,44*,-2,3,-4
O=C(CSc1cccc2cccnc12)N/N=C/c1cccc(O)c1,3,-18,0,18,11,-6,·,·
COc1cc(OC)c(NC(=O)Cc2cccs2)cc1Cl,·,·,·,·,1,·,·,·
CCn1c(SCC(=O)N/N=C/C=C/c2ccco2)nc2ccccc21,-5,-8,-10,42,22,-2,·,·
O=[N+]([O-])c1cccc(Oc2cnccn2)c1,·,·,·,·,41*,·,5,2
CC1CCC(NC(=O)CSc2nnc(-c3cccnc3)o2)CC1 (configuration not stated),·,·,·,·,-3,·,·,·
